Two sequences from PMC7862700, “An all-to-all approach to the identification of sequence-specific readers for epigenetic DNA modifications on cytosine” can be followed below.

Holding throughout (test): DAPPL (digital affinity profiling via proximity ligation, sequencing); 10 mM Tris-HCl pH 7.5, 50 mM NaCl, 1 mM DTT, 4% glycerol, room temperature, 30 min; GST-TFs on glutathione beads, 16-mer random dsDNA library, 0.1% formaldehyde crosslink after washing; high values mean tight binding
Conditions in all cases: protein: recombinant; tags: N-terminal GST; dsDNA, one strand shown

The target in experiment [1] is T1, FLI1 (Homo sapiens, UniProt Q01543 1-452).
T1 sequence: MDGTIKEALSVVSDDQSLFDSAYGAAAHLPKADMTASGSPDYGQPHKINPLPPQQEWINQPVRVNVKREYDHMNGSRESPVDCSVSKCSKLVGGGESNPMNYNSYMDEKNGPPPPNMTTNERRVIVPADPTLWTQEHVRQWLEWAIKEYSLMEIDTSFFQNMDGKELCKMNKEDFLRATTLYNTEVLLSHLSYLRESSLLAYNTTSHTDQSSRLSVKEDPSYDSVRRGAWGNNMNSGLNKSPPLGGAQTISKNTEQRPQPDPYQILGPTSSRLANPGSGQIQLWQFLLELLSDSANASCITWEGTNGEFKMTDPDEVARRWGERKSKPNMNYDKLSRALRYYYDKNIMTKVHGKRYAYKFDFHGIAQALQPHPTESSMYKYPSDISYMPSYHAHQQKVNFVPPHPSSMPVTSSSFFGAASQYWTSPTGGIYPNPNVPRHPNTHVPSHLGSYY
The gist of the method: (§1)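 A tag-only sample was pooled with DNA-barcoded human transcription factors that had been expressed in yeast as GST fusions and captured on glutathione beads. The pools were incubated for 30 min at room temperature with 200 nmole of a random double-stranded 16-mer DNA library in Tris/NaCl/DTT/glycerol buffer, then washed, crosslinked with 0.1% formaldehyde, proximity-ligated (BsaI/T4 ligase, 1 h, 37 °C), PCR-amplified and sequenced on an Illumina NextSeq500. Binding signal is each hexamer's read frequency for a factor divided by its frequency for the tag-only sample.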

Experiment [2] has as its target T2, ELK1 (Homo sapiens, UniProt P19419 1-428).
T2 sequence: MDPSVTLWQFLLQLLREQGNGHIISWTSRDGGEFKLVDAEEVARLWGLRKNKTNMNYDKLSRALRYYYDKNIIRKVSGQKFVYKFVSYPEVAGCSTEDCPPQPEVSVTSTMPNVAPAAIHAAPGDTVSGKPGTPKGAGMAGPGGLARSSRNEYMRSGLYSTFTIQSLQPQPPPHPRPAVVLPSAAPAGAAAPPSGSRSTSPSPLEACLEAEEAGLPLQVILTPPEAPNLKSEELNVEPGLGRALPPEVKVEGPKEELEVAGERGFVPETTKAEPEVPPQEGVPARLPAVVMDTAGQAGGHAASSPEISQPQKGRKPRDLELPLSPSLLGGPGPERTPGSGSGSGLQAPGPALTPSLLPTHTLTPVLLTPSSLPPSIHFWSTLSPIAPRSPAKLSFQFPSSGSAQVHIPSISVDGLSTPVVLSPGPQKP
In a few lines:
as §1

Experiment [3] deals with T3, GABPA (Homo sapiens, UniProt Q06546 1-454).
T3 sequence: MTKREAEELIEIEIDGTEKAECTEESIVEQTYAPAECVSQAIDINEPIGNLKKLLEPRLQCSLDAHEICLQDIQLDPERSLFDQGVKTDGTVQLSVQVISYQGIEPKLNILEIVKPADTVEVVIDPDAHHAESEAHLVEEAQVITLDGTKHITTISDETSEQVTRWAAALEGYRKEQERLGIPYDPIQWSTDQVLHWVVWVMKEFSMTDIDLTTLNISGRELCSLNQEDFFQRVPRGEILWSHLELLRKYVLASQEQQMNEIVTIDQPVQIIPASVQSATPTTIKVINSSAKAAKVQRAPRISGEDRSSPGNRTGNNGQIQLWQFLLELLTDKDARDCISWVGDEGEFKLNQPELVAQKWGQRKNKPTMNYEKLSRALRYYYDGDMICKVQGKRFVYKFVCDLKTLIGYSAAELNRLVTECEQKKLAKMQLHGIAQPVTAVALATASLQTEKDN
In a few lines:
as §1

The target in experiment [4] is T4, ERG (Homo sapiens, UniProt P11308 1-479).
T4 sequence: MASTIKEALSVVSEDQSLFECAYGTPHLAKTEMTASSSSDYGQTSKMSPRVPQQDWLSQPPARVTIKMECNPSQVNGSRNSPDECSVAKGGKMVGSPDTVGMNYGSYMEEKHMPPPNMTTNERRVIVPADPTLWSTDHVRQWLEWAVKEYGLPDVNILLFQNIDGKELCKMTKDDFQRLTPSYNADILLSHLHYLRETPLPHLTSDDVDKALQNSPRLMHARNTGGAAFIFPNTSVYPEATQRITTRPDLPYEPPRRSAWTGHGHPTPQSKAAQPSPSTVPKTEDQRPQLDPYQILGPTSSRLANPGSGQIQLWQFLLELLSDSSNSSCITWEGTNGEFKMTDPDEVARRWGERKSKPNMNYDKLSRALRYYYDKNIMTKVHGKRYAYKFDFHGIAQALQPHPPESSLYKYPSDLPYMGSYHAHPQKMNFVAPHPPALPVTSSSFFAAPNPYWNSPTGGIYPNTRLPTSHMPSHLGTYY
In a few lines:
as §1

In experiment [5] the target is ELF1 (Homo sapiens, UniProt P32519 1-619). The gist of the method: as §1
ELF1, sequence (P32519 whole entry): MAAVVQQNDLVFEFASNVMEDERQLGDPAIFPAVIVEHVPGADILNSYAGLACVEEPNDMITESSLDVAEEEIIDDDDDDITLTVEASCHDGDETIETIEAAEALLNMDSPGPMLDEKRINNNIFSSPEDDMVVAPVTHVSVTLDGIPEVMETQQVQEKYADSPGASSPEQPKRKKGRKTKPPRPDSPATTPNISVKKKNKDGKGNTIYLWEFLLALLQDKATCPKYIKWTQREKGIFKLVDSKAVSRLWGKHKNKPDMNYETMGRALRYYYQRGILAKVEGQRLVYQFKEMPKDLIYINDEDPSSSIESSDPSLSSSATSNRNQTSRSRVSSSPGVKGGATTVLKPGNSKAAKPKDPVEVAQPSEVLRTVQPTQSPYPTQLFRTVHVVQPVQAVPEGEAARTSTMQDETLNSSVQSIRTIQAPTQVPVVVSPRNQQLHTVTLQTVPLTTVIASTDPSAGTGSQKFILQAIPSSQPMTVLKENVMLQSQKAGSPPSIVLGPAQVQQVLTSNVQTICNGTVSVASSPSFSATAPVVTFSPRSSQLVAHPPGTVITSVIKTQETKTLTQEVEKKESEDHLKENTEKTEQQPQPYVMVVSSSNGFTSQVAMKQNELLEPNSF
The target of experiment [6] is T5, EHF (Homo sapiens, UniProt Q9NZC4 1-300).
T5 sequence: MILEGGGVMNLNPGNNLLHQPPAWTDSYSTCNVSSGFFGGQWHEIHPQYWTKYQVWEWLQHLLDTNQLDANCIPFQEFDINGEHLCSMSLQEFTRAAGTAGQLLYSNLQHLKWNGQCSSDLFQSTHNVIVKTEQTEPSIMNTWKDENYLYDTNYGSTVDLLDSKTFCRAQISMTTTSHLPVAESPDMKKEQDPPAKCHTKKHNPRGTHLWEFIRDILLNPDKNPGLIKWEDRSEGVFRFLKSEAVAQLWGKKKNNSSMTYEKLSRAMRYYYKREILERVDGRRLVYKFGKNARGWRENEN
The gist of the method: as §1

Experiment [7] has as its target SPI1 (Homo sapiens, UniProt P17947 1-270). In a few lines: as §1
The target in experiment [8] is SPIB (Homo sapiens, UniProt Q01892 1-262). The gist of the method:
as §1

Experiment [9] addresses T6, ELK3 (Homo sapiens, UniProt P41970 1-407).
T6 sequence: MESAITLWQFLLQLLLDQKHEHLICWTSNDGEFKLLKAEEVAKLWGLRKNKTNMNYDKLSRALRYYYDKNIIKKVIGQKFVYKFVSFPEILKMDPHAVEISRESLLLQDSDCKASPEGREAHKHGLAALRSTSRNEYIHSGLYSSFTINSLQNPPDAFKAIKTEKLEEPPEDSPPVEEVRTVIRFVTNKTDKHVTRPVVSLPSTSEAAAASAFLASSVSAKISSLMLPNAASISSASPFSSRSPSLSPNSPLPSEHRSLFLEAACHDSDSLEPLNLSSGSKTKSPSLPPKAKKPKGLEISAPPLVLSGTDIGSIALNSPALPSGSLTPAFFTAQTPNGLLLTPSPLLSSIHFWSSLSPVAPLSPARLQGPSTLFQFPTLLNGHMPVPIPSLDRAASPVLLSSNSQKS
The gist of the method:
as §1

The target of experiment [10] is T7, FEV (Homo sapiens, UniProt Q99581 1-238).
T7 sequence: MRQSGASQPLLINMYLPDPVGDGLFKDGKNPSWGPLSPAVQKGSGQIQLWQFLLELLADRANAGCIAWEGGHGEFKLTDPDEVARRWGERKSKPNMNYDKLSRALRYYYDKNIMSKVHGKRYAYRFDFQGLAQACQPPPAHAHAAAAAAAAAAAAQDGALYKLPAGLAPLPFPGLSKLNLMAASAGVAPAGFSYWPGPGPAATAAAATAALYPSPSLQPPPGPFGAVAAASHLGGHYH
In a few lines:
as §1

Experiment [11] concerns the target ETV5 (Homo sapiens, UniProt P41161 1-510). The gist of the method: as §1
Experiment [12] concerns the target T8, SPIC (Homo sapiens, UniProt Q8N5J4 1-248).
T8 sequence: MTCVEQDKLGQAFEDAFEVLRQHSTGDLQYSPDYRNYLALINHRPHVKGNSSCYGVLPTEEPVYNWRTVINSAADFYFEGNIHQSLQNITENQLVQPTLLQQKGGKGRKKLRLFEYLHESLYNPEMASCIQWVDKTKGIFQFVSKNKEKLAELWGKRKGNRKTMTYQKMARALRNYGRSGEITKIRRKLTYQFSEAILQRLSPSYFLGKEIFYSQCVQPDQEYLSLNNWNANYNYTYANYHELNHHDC
The gist of the method:
as §1

The target in experiment [13] is ELF4 (Homo sapiens, UniProt Q99607 1-663). In a few lines:
as §1

Experiment [14] has as its target T9, ELK4 (Homo sapiens, UniProt P28324-2 1-405).
T9 sequence: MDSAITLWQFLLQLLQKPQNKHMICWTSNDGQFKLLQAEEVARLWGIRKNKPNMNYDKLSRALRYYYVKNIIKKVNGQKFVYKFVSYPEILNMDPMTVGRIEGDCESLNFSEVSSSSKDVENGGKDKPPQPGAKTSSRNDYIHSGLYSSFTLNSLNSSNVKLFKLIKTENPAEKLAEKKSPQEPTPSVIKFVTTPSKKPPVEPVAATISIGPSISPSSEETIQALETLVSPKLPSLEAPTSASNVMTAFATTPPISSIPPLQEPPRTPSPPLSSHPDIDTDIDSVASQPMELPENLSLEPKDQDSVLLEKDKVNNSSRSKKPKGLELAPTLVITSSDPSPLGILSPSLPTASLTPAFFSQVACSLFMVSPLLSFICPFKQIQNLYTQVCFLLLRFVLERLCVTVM
In a few lines:
as §1

Experiment [15] deals with T10, ETV2 (Homo sapiens, UniProt O00321 1-342).
T10 sequence: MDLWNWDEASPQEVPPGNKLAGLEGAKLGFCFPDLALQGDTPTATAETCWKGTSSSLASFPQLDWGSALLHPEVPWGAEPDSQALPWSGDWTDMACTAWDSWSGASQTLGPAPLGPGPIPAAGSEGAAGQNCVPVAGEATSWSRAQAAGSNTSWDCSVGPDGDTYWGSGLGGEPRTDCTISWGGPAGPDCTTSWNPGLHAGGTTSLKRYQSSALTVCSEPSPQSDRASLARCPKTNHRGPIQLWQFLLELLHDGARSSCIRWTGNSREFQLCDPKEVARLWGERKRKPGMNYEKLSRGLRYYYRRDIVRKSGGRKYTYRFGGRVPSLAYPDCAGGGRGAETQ
The gist of the method:
as §1

In experiment [16] the target is T11, ELF3 (Homo sapiens, UniProt P78545 1-371).
T11 sequence: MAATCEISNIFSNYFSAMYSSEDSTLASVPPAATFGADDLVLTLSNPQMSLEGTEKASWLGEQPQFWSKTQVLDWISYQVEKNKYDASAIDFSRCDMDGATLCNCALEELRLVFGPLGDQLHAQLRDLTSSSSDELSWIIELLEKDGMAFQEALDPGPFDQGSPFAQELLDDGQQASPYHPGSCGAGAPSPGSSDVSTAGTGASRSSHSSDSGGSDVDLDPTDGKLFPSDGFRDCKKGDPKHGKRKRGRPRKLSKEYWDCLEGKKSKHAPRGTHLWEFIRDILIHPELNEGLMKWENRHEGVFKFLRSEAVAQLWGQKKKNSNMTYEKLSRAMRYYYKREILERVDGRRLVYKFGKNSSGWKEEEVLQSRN
The gist of the method:
as §1

Experiment [17] has as its target ETV1 (Homo sapiens, UniProt P50549 1-477). In a few lines: as §1

ETV5, sequence (P41161 whole entry): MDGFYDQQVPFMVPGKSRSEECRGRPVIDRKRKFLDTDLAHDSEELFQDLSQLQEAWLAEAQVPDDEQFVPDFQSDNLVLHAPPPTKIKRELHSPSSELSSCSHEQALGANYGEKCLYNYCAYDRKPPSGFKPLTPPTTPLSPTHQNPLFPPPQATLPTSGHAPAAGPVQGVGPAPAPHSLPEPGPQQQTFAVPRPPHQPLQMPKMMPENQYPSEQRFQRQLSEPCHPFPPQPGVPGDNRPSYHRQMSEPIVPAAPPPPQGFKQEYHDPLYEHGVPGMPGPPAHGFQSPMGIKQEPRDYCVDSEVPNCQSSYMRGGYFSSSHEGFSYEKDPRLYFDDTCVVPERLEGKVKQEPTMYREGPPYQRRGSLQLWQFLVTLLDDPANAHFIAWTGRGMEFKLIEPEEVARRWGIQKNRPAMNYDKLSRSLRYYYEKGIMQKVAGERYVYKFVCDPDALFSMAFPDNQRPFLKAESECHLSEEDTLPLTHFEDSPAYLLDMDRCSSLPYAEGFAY
ETV1, sequence (P50549 whole entry): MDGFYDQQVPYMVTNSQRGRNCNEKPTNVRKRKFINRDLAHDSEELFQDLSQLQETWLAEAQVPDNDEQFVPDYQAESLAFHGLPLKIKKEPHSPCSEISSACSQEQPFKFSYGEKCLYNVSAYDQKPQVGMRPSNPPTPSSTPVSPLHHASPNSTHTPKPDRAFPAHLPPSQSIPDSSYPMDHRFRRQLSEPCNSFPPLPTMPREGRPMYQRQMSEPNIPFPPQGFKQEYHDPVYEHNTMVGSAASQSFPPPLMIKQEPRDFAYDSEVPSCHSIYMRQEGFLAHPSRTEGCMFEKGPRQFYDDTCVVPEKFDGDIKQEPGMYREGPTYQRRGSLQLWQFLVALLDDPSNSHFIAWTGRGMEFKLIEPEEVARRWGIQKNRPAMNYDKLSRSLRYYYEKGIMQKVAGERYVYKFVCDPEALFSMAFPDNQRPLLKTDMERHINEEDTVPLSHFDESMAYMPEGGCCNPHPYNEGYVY
SPIB, sequence (Q01892 whole entry): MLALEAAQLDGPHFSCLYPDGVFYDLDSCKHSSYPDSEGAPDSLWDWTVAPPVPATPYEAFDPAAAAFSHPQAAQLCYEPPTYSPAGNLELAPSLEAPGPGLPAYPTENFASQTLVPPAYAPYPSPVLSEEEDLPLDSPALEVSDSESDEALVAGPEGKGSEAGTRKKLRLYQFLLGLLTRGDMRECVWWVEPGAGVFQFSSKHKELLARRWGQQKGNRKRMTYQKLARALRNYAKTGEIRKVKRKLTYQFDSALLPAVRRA
ELF4, sequence (Q99607 whole entry): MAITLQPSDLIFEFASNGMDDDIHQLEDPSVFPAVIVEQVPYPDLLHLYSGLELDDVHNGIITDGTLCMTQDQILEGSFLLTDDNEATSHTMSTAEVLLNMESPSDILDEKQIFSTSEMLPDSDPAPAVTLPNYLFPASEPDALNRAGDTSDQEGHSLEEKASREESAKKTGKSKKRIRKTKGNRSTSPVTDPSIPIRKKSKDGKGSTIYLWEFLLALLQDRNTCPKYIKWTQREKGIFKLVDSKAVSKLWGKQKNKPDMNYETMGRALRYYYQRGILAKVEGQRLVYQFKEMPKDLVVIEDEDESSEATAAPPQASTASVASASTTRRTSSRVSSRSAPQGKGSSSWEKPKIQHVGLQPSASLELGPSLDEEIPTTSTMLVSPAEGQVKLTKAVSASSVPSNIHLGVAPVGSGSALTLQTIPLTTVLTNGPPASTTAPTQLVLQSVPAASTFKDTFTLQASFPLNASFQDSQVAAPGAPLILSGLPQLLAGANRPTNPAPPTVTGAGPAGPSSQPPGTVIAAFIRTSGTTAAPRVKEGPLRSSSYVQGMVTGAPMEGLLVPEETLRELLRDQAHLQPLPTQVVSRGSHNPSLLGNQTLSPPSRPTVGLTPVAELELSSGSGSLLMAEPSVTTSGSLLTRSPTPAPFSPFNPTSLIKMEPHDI

In the case of CAACCC, the binding signal in experiment [1] is 1.15 fold enrichment (6-mer frequency, TF over GST control); in experiment [2], 1.22 fold enrichment (6-mer frequency, TF over GST control); in experiment [3], 1.27 fold enrichment (6-mer frequency, TF over GST control); in [4] it was 1.21 fold enrichment (6-mer frequency, TF over GST control); in [5], 1.24 fold enrichment (6-mer frequency, TF over GST control); in experiment [6], 1.16 fold enrichment (6-mer frequency, TF over GST control). The binding signal is 1.21 fold enrichment (6-mer frequency, TF over GST control) in experiment [7]; 1.26 fold enrichment (6-mer frequency, TF over GST control) in experiment [8]; 1.21 fold enrichment (6-mer frequency, TF over GST control) in [9]; 1.21 fold enrichment (6-mer frequency, TF over GST control) in [10]; 1.23 fold enrichment (6-mer frequency, TF over GST control) in experiment [11]; 1.23 fold enrichment (6-mer frequency, TF over GST control) in experiment [12]. For the same sequence, the binding signal in experiment [13] was 1.34 fold enrichment (6-mer frequency, TF over GST control); in [14] it was 1.22 fold enrichment (6-mer frequency, TF over GST control); in [15], 1.17 fold enrichment (6-mer frequency, TF over GST control); in [16], 1.34 fold enrichment (6-mer frequency, TF over GST control); in experiment [17], 1.18 fold enrichment (6-mer frequency, TF over GST control).

Consider CCTTGT, for which the binding signal in experiment [1] was 1.33 fold enrichment (6-mer frequency, TF over GST control); in experiment [2], 1.29 fold enrichment (6-mer frequency, TF over GST control); in [3], 1.25 fold enrichment (6-mer frequency, TF over GST control); in [4], 1.37 fold enrichment (6-mer frequency, TF over GST control); in [5], 1.23 fold enrichment (6-mer frequency, TF over GST control); in [6] it was 1.24 fold enrichment (6-mer frequency, TF over GST control). The binding signal is 1.25 fold enrichment (6-mer frequency, TF over GST control) in experiment [7]; 1.28 fold enrichment (6-mer frequency, TF over GST control) in experiment [8]; 1.18 fold enrichment (6-mer frequency, TF over GST control) in experiment [9]; 1.09 fold enrichment (6-mer frequency, TF over GST control) in experiment [10]; 1.32 fold enrichment (6-mer frequency, TF over GST control) in [11]; 1.11 fold enrichment (6-mer frequency, TF over GST control) in experiment [12]. Besides, the binding signal in experiment [13] is 1.29 fold enrichment (6-mer frequency, TF over GST control); in experiment [14], 1.37 fold enrichment (6-mer frequency, TF over GST control); in experiment [15], 1.03 fold enrichment (6-mer frequency, TF over GST control); in experiment [16], 1.08 fold enrichment (6-mer frequency, TF over GST control); in [17], 1.26 fold enrichment (6-mer frequency, TF over GST control).
